Bioassay records as filed in PubChem BioAssay.
DRD3 antagonist: blocks the human D3 dopamine receptor. P35462. D3R cells, DiscoveRx beta-arrestin luminescence, antagonist mode; stronger effect = lower value. max response, negative = inhibition, %. hit rate 2.5% among 360,000. AID 652054; in the data active = max response below about -50%; inconclusive = no clear call, values can overlap the other calls; note: % is set by controls: 0 for no effect and ±100 for the full control effect
Target sequence (P35462 whole entry, looked up): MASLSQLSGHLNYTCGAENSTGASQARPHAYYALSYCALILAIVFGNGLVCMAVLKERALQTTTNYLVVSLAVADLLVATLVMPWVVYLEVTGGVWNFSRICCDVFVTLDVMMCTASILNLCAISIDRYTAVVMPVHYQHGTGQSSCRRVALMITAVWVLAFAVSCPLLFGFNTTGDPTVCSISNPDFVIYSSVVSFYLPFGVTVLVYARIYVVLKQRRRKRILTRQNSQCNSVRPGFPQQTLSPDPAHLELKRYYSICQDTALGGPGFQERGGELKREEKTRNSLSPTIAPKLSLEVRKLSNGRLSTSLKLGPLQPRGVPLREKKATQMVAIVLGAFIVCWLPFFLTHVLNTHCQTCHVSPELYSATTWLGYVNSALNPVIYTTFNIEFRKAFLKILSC
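Cells plated overnight at 1500 cells/well, then exposed to library compounds with dopamine controls for 90 minutes at 37 degrees C. DiscoveRx reagent added for 30–60 minutes at room temperature; luminescence read, quantitative HTS format.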
DRD3 agonist: activates the human D3 dopamine receptor. D3R DiscoveRx beta-arrestin cells, luminescence, 90 min. max activation, %. hit rate 0.58% among 410,000; in the data active = max activation above about 30%; note: 0% is about no effect
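Cells at 1500/well, incubated overnight, then treated with pinned compounds (dopamine as control) for 90 min at 37 degrees C. DiscoveRx reagent added for 30 - 60 minutes at room temperature; luminescence read.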
a7 integrin act: activates integrin-mediated alleviation for muscular dystrophy; alpha7betagal myoblasts, beta-gal FDG fluorescence, 48 h; Potency, µM (doses to about 38.3 µM), for inactives: at the highest dose activation, usual class: activators; hit rate 0.064% among 350,000; active = well fitted activation curve with a large enough effect; inconclusive = small, poorly fitted or top-dose-only effect; inactive = no such curve, though single readings can be large or run the other way;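 note: potency is the fitted concentration of half-maximal effect; 100% = response of the positive control SU9516; nearly all actives have a fitted effect of over 60% in size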
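Alpha7betagal+/- myoblasts (passage 13) were plated 16-24 hr, then exposed to compounds (1:260 dilution of DMSO stock) for 48 hours at 37C. After MPER lysis, β-galactosidase reporter activity was read as FDG fluorescence (ex 480/em 540) after 30 minutes.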
Starred values were filed as active, the others as inactive; [ ] = dose if it differs, or a comment. The list is not random: actives were taken first. Their share in the collection is about 2.9%.

`CC(C)(C)NCc1cc(Cl)ccc1OCc1cccs1` gave DRD3 antagonist 8.8, DRD3 agonist 2.2 and a7 integrin act -10.4%.
Screening CCC(C#CCN1CCCCC1)(CC)OCCC#N returned DRD3 antagonist -55.9*, DRD3 agonist -18.3 and a7 integrin act 0.9%.
Screening COc1c(C=O)cc2c3c1CCCN3CCC2 returned DRD3 antagonist 2.3, DRD3 agonist -3.7 and a7 integrin act 5.6%.
`COCCCNc1nc(=S)[nH]c2cc(OC)c(OC)cc12` gave DRD3 antagonist -12.1, DRD3 agonist 1.6 and a7 integrin act 23.6%.
C=CCNCCCCOc1ccccc1-c1ccccc1 was read as DRD3 antagonist -92.7*, DRD3 agonist -38.3 and a7 integrin act inconclusive.
Cc1ccc(-c2nc3cc(C)c(Br)c(C)n3c2Cc2cccc(F)c2)cc1 was read as DRD3 antagonist 28.6 and DRD3 agonist 6.6.
Screening Cc1c(C)n(C)c2ccc(C(=O)NCCCN3CCN(c4ccc(F)cc4)CC3)cc12 returned DRD3 antagonist -55.6*, DRD3 agonist -18.7 and a7 integrin act -42.2%.
`Cn1c(N)c(C(=O)CSc2nnc(C3CC3)n2Cc2ccccc2)c(=O)[nH]c1=O` gave DRD3 antagonist 18.9, DRD3 agonist -15.1 and a7 integrin act 14.9%.
Screening COCCCNC(=O)/C=C/c1c(Cl)cccc1Cl returned DRD3 antagonist 0.9, DRD3 agonist 1.7 and a7 integrin act -11.2%.
`CN1CCN(c2ccc(S(=O)(=O)N3CCCCC3)cc2NC(=O)COc2ccc(F)cc2)CC1` gave DRD3 antagonist -1.4, DRD3 agonist -2.0 and a7 integrin act -18.9%.
For CCOc1ccc(Nc2cc(C)nc(-n3nc(C)cc3C)n2)cc1 the results were DRD3 antagonist -52.3*, DRD3 agonist 0.6 and a7 integrin act -31.0%.
`Cc1cc(C)n(-c2nc(SCCN(C)C)c3c4c(sc3n2)CCCC4)n1` gave DRD3 antagonist -71.0*, DRD3 agonist -16.2 and a7 integrin act -61.5%.
For c1ccc([C@H]2CN3C(=N2)Sc2ccccc23)cc1 the results were DRD3 antagonist -51.7*, DRD3 agonist -14.2 and a7 integrin act -22.2%.
`COC(=O)c1nc2ccc(C)cn2c1F` gave DRD3 antagonist 2.2, DRD3 agonist 0.2 and a7 integrin act 27.1%.
For CCC(C(=O)OCCOCCN(CC)CC)c1ccccc1 (centres undefined) the results were DRD3 antagonist -0.9, DRD3 agonist -10.0 and a7 integrin act 13.0%.
Cc1ccc2c(Cl)c(C)c(N3CCCC3)nc2n1 was read as DRD3 antagonist 12.2, DRD3 agonist 3.2 and a7 integrin act -16.3%.
For COc1cc(OC)c2ccc(=O)oc2c1C(CCN1CCCC(C)C1)c1ccc(N(C)C)cc1 (centres undefined) the results were DRD3 antagonist -59.5*, DRD3 agonist -61.9 and a7 integrin act 7.6%.
`COc1cc(C2CC(=O)Oc3c(C(CCN4CCCC(C)C4)c4ccc(N(C)C)cc4)c(OC)cc(OC)c32)cc(OC)c1OC` (centres undefined) gave DRD3 antagonist -71.5*, DRD3 agonist -74.7 and a7 integrin act -19.7%.
For Cc1ccc(C(=O)COC(=O)c2cc(C)no2)c(C)c1 the results were DRD3 antagonist 4.2, DRD3 agonist 2.4 and a7 integrin act -24.3%.
Screening Cc1cccc(S(=O)Cc2ccc(C(=O)NC3CCN(Cc4ccccc4)CC3)o2)c1 (centres undefined) returned DRD3 antagonist -67.3*, DRD3 agonist -21.1 and a7 integrin act -19.5%.
`CCCCn1c(N)c(S(=O)(=O)c2ccc(C)cc2)c2nc3ccccc3nc21` gave DRD3 antagonist 10.8, DRD3 agonist 31.6* and a7 integrin act -56.3%.
CC[C@@]1(c2ccccc2)C(=O)N(C(=O)OC)N1C(=O)OC was read as DRD3 antagonist 0.0, DRD3 agonist 26.7 and a7 integrin act 28.5%.
Screening COc1ccc(NC(=O)c2nc(S(=O)(=O)Cc3cccc(C)c3)ncc2Cl)c(OC)c1 returned DRD3 antagonist -115.8*, DRD3 agonist -8.5 and a7 integrin act -1.9%.
`COc1ccc(NC(=O)CSc2nnnn2C)c([N+](=O)[O-])c1` gave DRD3 antagonist 4.7, DRD3 agonist -3.3 and a7 integrin act -12.1%.
Screening CCn1nc(C)c(Br)c1-c1nc(CS(=O)(=O)c2ccc(F)cc2)no1 returned DRD3 antagonist 12.9, DRD3 agonist -2.0 and a7 integrin act 17.1%.
For O=c1cc(CN2CCCCCC2)nc2sccn12 the results were DRD3 antagonist -5.1, DRD3 agonist -5.5 and a7 integrin act 14.1%.
CN(Cc1cn(-c2ccccc2)nc1-c1cc2ccccc2o1)C(=O)CCC(=O)O was read as DRD3 antagonist 2.0, DRD3 agonist 46.0* and a7 integrin act 6.3%.
`CC(=O)N1CCN(C(=O)c2oc3ccccc3c2C)CC1` gave DRD3 antagonist -10.6, DRD3 agonist -2.9 and a7 integrin act 5.9%.
O=C(COC(=O)/C=C/c1ccccc1)NCc1cccs1 was read as DRD3 antagonist -4.2, DRD3 agonist -0.7 and a7 integrin act inconclusive.
`CN(C)CC/C=C1/c2ccccc2COc2ccc(CC(=O)O)cc21` gave DRD3 antagonist -20.8 and DRD3 agonist 1.8.
NC(=O)c1cccc(-c2ccnc3c2CC(C(=O)NCc2ccccc2)O3)c1 (centres undefined) was read as DRD3 antagonist -21.0 and DRD3 agonist -22.5.
`CCOc1ccc2oc(=O)cc(CN3CCN(c4ccccc4OC)CC3)c2c1` gave DRD3 agonist -31.2.
COC(=O)C1CCN(C(=O)COC(=O)C2CCN(S(=O)(=O)c3c(Cl)cccc3Cl)CC2)CC1 was read as DRD3 antagonist 5.5, DRD3 agonist -2.9 and a7 integrin act -11.1%.
`Cc1ccc(Cl)cc1NC(=O)CC1Sc2ccccc2NC1=O` (centres undefined) gave DRD3 agonist -6.5.
CN(C)c1ccc(NC(=S)c2ccc3ccccc3n2)cc1 was read as DRD3 antagonist -50.8*, DRD3 agonist -5.9 and a7 integrin act -2.3%.
c1ccc(N2CCN(Cc3nnc(-c4ccc5c(c4)OCO5)o3)CC2)cc1 was read as DRD3 agonist 37.0*.
`Cc1cccc(N2C(=O)CS/C2=N\NC(=O)c2cccnc2)c1C` gave DRD3 antagonist 9.0, DRD3 agonist 6.4 and a7 integrin act -6.7%.
For COc1ccc(NC(=S)N2CCCN(Cc3cccc(Cl)c3)C2)cc1 the results were DRD3 antagonist -80.2*, DRD3 agonist -12.6 and a7 integrin act -31.8%.
COc1ccc(NC(=O)c2ccc(Cl)c(S(=O)(=O)N3CCc4ccccc4C3)c2)cn1 was read as DRD3 antagonist 10.1, DRD3 agonist 2.8 and a7 integrin act -11.8%[7.66 µM].
For CN(c1ccc(C(=O)N2CCN(Cc3ccc4c(c3)OCO4)CC2)cc1)S(C)(=O)=O the results were DRD3 antagonist -21.6, DRD3 agonist 2.7 and a7 integrin act 7.8%.
`Cc1ccc(CCC(=O)Nc2cc(Cl)ccc2Cl)o1` gave DRD3 antagonist 5.5, DRD3 agonist -9.3 and a7 integrin act 23.0%.
